Inconclusive results are not listed. Active and inactive are the calls of the source. Calls follow the shape of the dose curve; as a rule, active = well fitted activation curve with a large enough effect in the repeat runs; inconclusive = weak or mixed curves, or effect the other way; inactive = no such curve, though single readings can be large or run the other way.
Assay: qHTS assay to identify small molecule agonists of the estrogen related receptor signaling pathway with the pleiotropic PPARgamma coactivator (PGC) from Tox21 10K library (AID 1224842); also: nearly all actives have a fitted effect of over 15% in size
Settings: PGC/ERR reporter cell line, luciferase ONE-Glo, 18 h; series mostly up to 92.4 µM; activation: at the top concentration
Excerpt: National Center for Advancing Translational Sciences [NCATS] NIH Chemical Genomics Center [NCGC] U.S. Environmental Protection Agency [EPA] National Institutes of Environmental Health Sciences [NIEHS] National Toxicology Program [NTP] Assay overview: Estrogen related receptors (ERRs), the first orphan nuclear receptors discovered, play an important role in the control of cellular energy metabolism. ERRs are required for high-energy production in response to the environmental challenges. The pleiotropic PPARgamma coactivator (PGC) is a major partner of ERR and a key regulator in energy homeostasis. Together they have been implicated in the etiology of metabolic disorders such as Type 2 diabetes and metabolic syndrome. ERR-alpha was also identified as an adverse marker for breast cancer progression; ERR-alpha-positive tumors have a poor prognosis. To screen and to identify environmental compounds that perturb the PGC/ERR signaling pathways could provide valuable information for potential therapeutic or preventive measures in the treatment of metabolic disease. For identifying PGC/ERR agonists, PGC/ERR cell line (provided by NTP) has been used to screen Tox21 10K library.
Assay Protocol Summary: The PGC/ERR cells were dispensed at 2,000 cells/5 ul/well in 1536-well white plates using a Multidrop dispenser. After the assay plates were incubated at a 37 C/5% CO2 incubator for 6 hours, 23 nL of compounds dissolved in DMSO, positive and negative controls or DMSO only was transferred to the assay plate by a pin tool. The plates were incubated at 37 C for 18 hours. 4 ul/well of One-Glo reagent was added into the assay plates using a Flying Reagent Dispenser. After 30-minute incubation at room temperature, the luminescence intensity in the plates was measured using a ViewLux plate reader.
% is scaled to controls: 0 for no effect and ±100 for the full control effect; potency is read from the fitted curve at half-maximal effect.

Compound	activation	Potency
CO[C@H]1O[C@H](CO)[C@@H](O)[C@H](O)[C@H]1O	-0.212% (inactive)	–
Cc1oc(C)c(C(=O)Nc2ccccc2)c1C	-15.9% (inactive)	–
CCNC(=O)N1CCN(CCCC(c2ccc(F)cc2)c2ccc(F)cc2)CC1	-17.7% [at 42.5 µM] (inactive)	–
O=S(=O)(c1ccccc1)c1ccc(Cl)cc1	-10.3% (inactive)	–
CC(COc1ccc(C(C)(C)C)cc1)OS(=O)OCCCl (stereo not given)	-30.7% (inactive)	–
CCCCCCCCCCCCCCCCBr	1.63% [at 19 µM] (inactive)	–
CN1C(=O)CC(C)(c2ccccc2)C1=O (stereo not given)	-1.33% [at 42.5 µM] (inactive)	–
CCCOC(=O)c1ccc(N)cc1	9.78% [at 42.5 µM] (inactive)	–
O=C(NCCCN1CCOCC1)c1ccc(Cl)cc1	6.49% [at 42.5 µM] (inactive)	–
CCCc1c(OCCCOc2ccc(OCC(=O)O)cc2)ccc(C(C)=O)c1O	-0.787% (inactive)	–
O=[N+]([O-])c1cccc(S(=O)(=O)NCCNS(=O)(=O)c2cccc([N+](=O)[O-])c2)c1	1.59% [at 42.5 µM] (inactive)	–
COc1ccc([C@@H]2Sc3ccccc3NC(=O)[C@@H]2O)cc1	-8.05% [at 42.5 µM] (inactive)	–
O=C(Nc1ccccc1)Nc1ccccc1	–	10.9 µM (active)
Cc1cc(O)c2c(O)c3c(O)cccc3cc2c1	-11.3% [at 42.5 µM] (inactive)	–
O=C(C(=O)c1ccccc1)c1ccccc1	1.28% (inactive)	–
CCCOc1ccc(S(=O)(=O)N2CCN(CC)CC2)cc1-c1nc2c(CC)n(Cc3ccccn3)nc2c(=O)[nH]1	-10.4% (inactive)	–
Oc1ccc(Nc2ccccc2)cc1	6.67% (inactive)	–
CCCC1C(CC)=CC(CC)=CN1c1ccccc1 (stereo not given)	-15.9% (inactive)	–
COC(=O)c1cc(Cl)ccc1NS(=O)(=O)C(F)(F)F	0.525% [at 42.5 µM] (inactive)	–
CC1(C)C(=O)N(Br)C(=O)N1Cl	-4.74% (inactive)	–

Compound	activation	Potency
CC[C@H](NC(=O)c1cc(F)ccc1NS(=O)(=O)c1cccc2cccnc12)c1ccccc1	-17.4% (inactive)	–
CC(=O)CC(c1ccc([N+](=O)[O-])cc1)c1c(O)c2ccccc2oc1=O (stereo not given)	-6.23% [at 42.5 µM] (inactive)	–
[O]=[Bi]	-4.11% [at 8.39 µM] (inactive)	–
C[N+]1(C)CCC(=C(c2ccccc2)c2ccccc2)CC1	-1.86% [at 42.5 µM] (inactive)	–
CC(C)CCCCCOC(=O)CCCCC(=O)OCCCCCC(C)C	-6% (inactive)	–
CC(C)(C)C(=O)O	0.963% (inactive)	–
CC(C)CCCC(=O)O	-0.0844% (inactive)	–
CC(=O)Oc1ccc2c(c1)CC[C@@H]1[C@@H]2CC[C@]2(C)[C@@H](O)CC[C@@H]12	3.53% [at 42.5 µM] (inactive)	–
c1cc[c]([Bi]([c]2ccccc2)[c]2ccccc2)cc1	-14.5% (inactive)	–
COC(=O)Nc1nc2ccc(C(=O)c3cccs3)cc2[nH]1	–	3.35 µM (active)
COc1ccccc1N=Nc1c(S(=O)(=O)O)cc2cc(S(=O)(=O)O)cc(NC(C)=O)c2c1O	-18.4% (inactive)	–
CCOC(=O)[C@@H](C)Oc1ccc(Oc2nc3ccc(Cl)cc3o2)cc1	-7.22% (inactive)	–
O=C(O)Cc1ccc(-c2ccccc2)cc1	2.83% [at 42.5 µM] (inactive)	–
Cc1nc2ccccc2s1	-7.33% (inactive)	–
Cc1cc(S(=O)(=O)O)ccc1N=Nc1c(O)ccc2ccccc12	-11.1% (inactive)	–
CN(C)CCOC1=Cc2ccccc2Sc2ccc(Cl)cc21	-0.332% [at 42.5 µM] (inactive)	–
COC(OC)(C(=O)c1ccccc1)c1ccccc1	-4.52% (inactive)	–
CCOC(=O)C(C)Oc1ccc(Oc2nc3ccc(Cl)cc3o2)cc1 (stereo not given)	-9.33% (inactive)	–
c1ccc(COCc2ccccc2)cc1	-0.134% (inactive)	–
C=CC(C)(O)CCCC(C)CCCC(C)CCCC(C)C (stereo not given)	0.706% (inactive)	–

Source: PubChem BioAssay (Tox21)
